Screens: PubChem BioAssay, National Center for Advancing Translational Sciences (NCATS)
AmpC inh detg: inhibitors of E. coli AmpC beta-lactamase with detergent; AmpC hydrolysis of nitrocefin, absorbance 480 nm, 0.01% Triton; P00811; 370,000 tested, 0.041% active; Potency, µM (doses to about 114 µM), inactives show at the highest dose activity change, negative = inhibition, actives largely listed as inhibitors;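 note: 0% = no-compound wells and -100% = no-enzyme wells; nearly all actives have a fitted effect of over 25% in size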
Target sequence (P00811 whole entry, looked up): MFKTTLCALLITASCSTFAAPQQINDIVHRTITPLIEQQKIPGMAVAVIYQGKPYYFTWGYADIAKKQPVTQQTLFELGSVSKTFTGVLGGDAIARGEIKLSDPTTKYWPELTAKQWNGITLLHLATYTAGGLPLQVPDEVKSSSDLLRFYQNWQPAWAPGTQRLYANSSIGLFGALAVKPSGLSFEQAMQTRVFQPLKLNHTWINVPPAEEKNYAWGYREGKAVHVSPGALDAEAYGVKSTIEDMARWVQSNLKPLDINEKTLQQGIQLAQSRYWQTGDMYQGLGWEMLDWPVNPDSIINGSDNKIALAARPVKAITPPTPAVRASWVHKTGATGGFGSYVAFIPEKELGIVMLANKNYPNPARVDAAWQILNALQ
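20 mM phosphate pH 7.0 + 0.01% (detergent screen) or 0.0001% Triton X-100; 5.3 nM AmpC reagent; cpd preinc 15 min RT; nitrocefin (800 uM stock) to start; A480 q20 s × 4 min; Activity was normalised to no-enzyme and no-compound control wells.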
AmpC no deterg: AmpC beta-lactamase inhibition without detergent | AmpC nitrocefin hydrolysis, absorbance 480 nm, 0.0001% Triton | Potency, µM (top dose mostly 57.1 µM), inactives show at the top dose activity change, negative = inhibition, hits mostly inhibitors | 330,000 tested, 0.52% active | AID 485341;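 note: plate controls were no compound for no effect and no enzyme for full effect; nearly all actives have a fitted effect of over 20% in size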
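AmpC (5.3 nM in the dispensed reagent) in 20 mM phosphate pH 7.0 with 0.01% (detergent screen) or 0.0001% Triton X-100 was preincubated with compounds for 15 min at room temperature. Nitrocefin was then added from an 800 uM solution, and hydrolysis was followed at 480 nm.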
Pf growth 48h: inhibits P. falciparum growth in the first generation, 48 h. P. falciparum luciferase growth in erythrocytes, 48 h. Potency, µM (highest dose often 28.7 µM), inactives show at the highest dose activity change, negative = inhibition, usual class: inhibitors. 310,000 tested, 5.9% active; note: % is set by controls: 0 for no effect and ±100 for the full control effect
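Growth was read as firefly luciferase luminescence after a 48 h, 37 C, 5% CO2 exposure of compounds to reporter-bearing P. falciparum cultures (0.1% parasitemia, 2% hematocrit final) in Albumax-supplemented RPMI 1640.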
Sm TGR block: blocks Schistosoma mansoni thioredoxin glutathione reductase; Potency, µM (doses to about 114 µM), for inactives: top-dose activity change, negative = inhibition, actives largely listed as inhibitors; Q962Y6; AID 485364; 360,000 tested, 3% active; purified TGR, DTNB reduction, TNB absorbance 405 nm; note: % is set by controls: 0 for no effect and ±100 for the full control effect; nearly all actives have a fitted effect of over 60% in size
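Kinetic colorimetric format: TGR-catalysed, NADPH-driven DTNB reduction monitored via TNB absorbance. Enzyme dispensed at 20 nM; compound exposure 15 min at room temperature before reaction start.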
Pf growth 96h: P. falciparum growth inhibition at 96 hours. P. falciparum luciferase reporter growth, 96 h. Potency, µM (series often up to 28.7 µM), for inactives: at the highest dose activity change, negative = inhibition, actives largely listed as inhibitors. 320,000 tested, 6.9% active; note: % is set by controls: 0 for no effect and ±100 for the full control effect
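Delayed-death screen, second-generation endpoint: infected erythrocytes, 2% hematocrit, 0.05% parasitemia final; 96 hours at 37 C, 5% CO2; luciferase detection reagent; luminescence decrease equals reduced growth.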
SARS PLpro yeast: SARS-CoV PLP inhibition in yeast; 330,000 tested, 0.19% active; S. cerevisiae expressing SARS-CoV PLpro, growth rescue; Potency, µM (series often up to 32.9 µM), inactives show at the highest dose activity, positive = growth rescue, actives largely listed as activators; calls by dose curve; note: 0% is about no effect; nearly all actives have a fitted effect of over 55% in size
* marks the source's active call; other numbers are inactive results; ? = inconclusive; . = no result given; [ ] = dose if it differs, or a comment. Compounds with a hit are over-represented: about 12% of the library has one in this group of screens. Unless noted, calls come from the whole dose curve; as a rule, active = well fitted curve in the direction sought with a large enough effect; inconclusive = small, poorly fitted or top-dose-only effect, or another doubt; inactive = no such curve, though single readings can be large; an effect the other way counts as inactive or inconclusive. Potency is the fitted concentration of half-maximal effect.

SMILES	AmpC inh detg	AmpC no deterg	Pf growth 48h	Sm TGR block	Pf growth 96h	SARS PLpro yeast
CSc1cccc(CNC(=O)C2CCC(=O)N(Cc3cccc(C(F)(F)F)c3)C2)c1 (stereo not drawn)	-9%	131%	3%	-8%	-5%	3%
Cc1nn(-c2ccccc2)c2c1cc1c(=O)[nH]c(=O)nc-1n2-c1cccc(Cl)c1	1%	.	.	-10%	.	.
CC(=O)c1cccc(NC(=O)COC(=O)C2=COCCO2)c1	?	-10%[11.4 µM]	-3%	3%	11%	1%
O=C(NC1CCCC1)c1cc(S(=O)(=O)N2CCOCC2)c(Cl)cc1Cl	-7%	8%	-30%	13%	4.7µM*	0%
Cc1cc(N2CCC(C)CC2)nc(-n2nc(C)cc2C)n1	-4%	37%	0.74µM*	-14%	.	-15%
COc1ccccc1CN1CCC(n2nccc2NC(=O)CCCc2ccccc2)CC1	-17%	114%	?	-2%	2%	2%
Cc1ccc(C(C)(O)CS(=O)(=O)Cc2ccccc2Cl)cc1 (stereo not drawn)	-6%	-3%	11%	50µM*	7%	-3%
Cc1ccc(OC(=O)c2sc(Cl)nc2C)cc1C	-3%	-24%	2%	-4%	-14%	-23%
Cc1ccc(-c2csc3ncnc(Cl)c23)cc1	-11%	-24%	1.5µM*	1%	2.6µM*	11%
COc1cc(OC)c(CN2CCC(CO)(CCOc3ccccc3)CC2)c(OC)c1	2%	75%	?	-30%	0%	0%
O=C(O)Cn1cc(C(=S)N2CCOCC2)c2ccccc21	-5%	-30%	-2%	-9%	.	0%
Nc1ccc(-c2nnn(CC(=O)N3CCCCC3)n2)cc1	-11%	-6%	38%	4%	?	6%
Cc1ccc(S(=O)(=O)N2CCN(C(=O)c3cc(C4CC4)nc4c3cnn4C(C)C)CC2)cc1	-2%	138%	13µM*	4%	2.6µM*	4%
CN(Cc1ccccc1Cl)C(=O)CCNC(=O)c1ccco1	0%	-11%	?	-35%	-29%	0%
Cc1ccc(Cc2nc3ccccc3nc2SCC(=O)NCCc2ccccc2)cc1	7%	.	.	6%	.	.
COc1ccccc1-c1coc2c(CN3CCCCC3C)c(O)ccc2c1=O (stereo not drawn)	2%	-25%	?	-1%	?	11%
Cc1ccc2c(c1)N(C(=O)N1CCC(C(=O)NCc3ccccc3C)CC1)CC(C)O2 (stereo not drawn)	20%	.	.	1%	.	.
CCN(CC)S(=O)(=O)c1ccc(/C=C/C(=O)Nc2ccc(N3CCOCC3)cc2)cc1	-1%	52%	10µM*	13%	1.9µM*	-1%
CCCC(=O)NC(c1ccco1)c1c(O)ccc2ccccc12 (stereo not drawn)	5%	-28%	?	0%	?	-2%
COc1ccc(N2CCN(C(=S)Nc3ccc(F)cc3)CC2)cc1	?	-20%	29%	-3%	15µM*	0%
CCC(C)Sc1cc(C(F)(F)F)c(C(=O)Nc2ccc(Cl)cc2)cn1 (stereo not drawn)	8%	10µM*	?	10%	?	-2%
O=C(CSc1nnc(Cn2c(=O)sc3ccccc32)n1-c1ccccc1)Nc1nccs1	1%	-12%	?	-9%	4.7µM*	-6%
CC1CCN(C(=O)Cn2c3ccc(F)cc3c3nc4n(c(=O)c32)CCCS4)CC1	-1%	-1%	-6%	-12%	38%	5%
